Consider 14 molecules from PubChem BioAssay (Tox21).

Assay [1] in a line: qHTS assay to test for compound auto fluorescence at 535 nm (green) in HEK293 cells (AID 720680). (In general: In qHTS, concentration-response curves come from the screen itself.)
The nature of assay [2]: qHTS assay to test for compound auto fluorescence at 460 nm (blue) in HEK293 cell free culture (AID 720681). Note: potency is the fitted concentration of half-maximal effect. The essentials: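 Test compounds were pinned into cell-free culture medium (DMEM with 10% FBS) and fluorescence was read directly at Ex/Em 405/460 nm. Signals were expressed as fluorescence equivalents of triamterene, with DMSO vehicle as control.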
A short description of assay [3]: qHTS assay to test for compound auto fluorescence at 535 nm (green) in HEK293 cell free culture (AID 720682). The essentials:
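Measurement is a direct plate read of green fluorescence (485 nm in, 535 nm out) after compound addition to serum-supplemented DMEM lacking cells, with fluorescein used to express intensities.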

Assay [4] can be described thus: qHTS assay to test for compound auto fluorescence at 590 nm (red) in HEK293 cell free culture (AID 720683). The essentials: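 Tox21 10K library compounds were pinned into cell-free DMEM with 10% FBS and fluorescence was read at excitation 540 nm. Activity is expressed as Rose Bengal sodium equivalency.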
The nature of assay [5]: qHTS assay to test for compound auto fluorescence at 590 nm (red) in HepG2 cell free culture (AID 720684). The essentials:
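Ex 540 / Em 590 nm read of compound in cell-free MEM (10% FBS). Rose Bengal sodium reference.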

Assay [6] can be described thus: qHTS assay to test for compound auto fluorescence at 460 nm (blue) in HepG2 cell free culture (AID 720685). Note: potency is the fitted concentration of half-maximal effect. The essentials:
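Cell-free plates of MEM plus 10% FBS received 23 nL compound or DMSO vehicle; blue-channel (405/460 nm) intensity scored against triamterene as reference fluorophore.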

Assay [7] in a line: qHTS assay to test for compound auto fluorescence at 535 nm (green) in HepG2 cell free culture (AID 720686).
The nature of assay [8]: qHTS assay to test for compound auto fluorescence at 460 nm (blue) in HepG2 cells (AID 720687). Note: potency is the fitted concentration of half-maximal effect. The essentials: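 Cells (2,000/well in MEM with 10% FBS) attached overnight at 37 C, then were exposed to compound or DMSO for 1 hr at 37 C, 5% CO2. Fluorescence read at Ex/Em 405/460 nm, expressed as triamterene-equivalent signal.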
Assay [9] has as its target Glucocorticoid receptor (Homo sapiens) (UniProt P04150). Briefly: qHTS assay to identify small molecule agonists of the glucocorticoid receptor (GR) signaling pathway (AID 720691; active = well fitted activation curve with a large enough effect in the signal ratio in the repeat runs, not every such curve was filed as active; the % refers to the signal ratio). The essentials:
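Steps: seed GR-bla HeLa cells, incubate 4 h at 37 C/5% CO2; pin-transfer DMSO-dissolved compounds; incubate 18 h at 37 C; add LiveBLAzer B/G FRET substrate; after 2 h at room temperature, measure fluorescence.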

A short description of assay [10]: qHTS assay for identifying genotoxic compounds that show differential cytotoxicity against isogenic chicken DT40 cell lines with known DNA damage response pathways - wild type cell line (AID 743012). Note: nearly all actives have a fitted effect of over 60% in size. Note: potency is the fitted concentration of half-maximal effect. The essentials:
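Cytotoxicity in repair-proficient parental chicken DT40 cells serves as the comparator for Rad54/Ku70- and Rev3-deficient lines. Cells were exposed to compounds for 40 h at 37 C/5% CO2, and ATP-based luminescence (CellTiter-Glo) measured viability.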

Assay [11] in a line: qHTS assay for identifying genotoxic compounds that show differential cytotoxicity against isogenic chicken DT40 cell lines with known DNA damage response pathways - Rev3 mutant cell line (AID 743014). Note: nearly all actives have a fitted effect of over 55% in size. Note: potency is the fitted concentration of half-maximal effect.
A short description of assay [12]: qHTS assay for identifying genotoxic compounds that show differential cytotoxicity against isogenic chicken DT40 cell lines with known DNA damage response pathways - Rad54/Ku70 mutant cell line (AID 743015). Note: nearly all actives have a fitted effect of over 60% in size. Note: potency is the fitted concentration of half-maximal effect.
Assay [13] can be described thus: qHTS assay to identify small molecule antagonists of the androgen receptor (AR) signaling pathway using the MDA cell line - cell viability counter screen (AID 743041; note: nearly all actives have a fitted effect of over 45% in size; note: potency is the fitted concentration of half-maximal effect). The essentials: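 In this qHTS counter assay, fluorescence intensity after CellTiter-Fluor addition indicated viability of MDA-kb2 AR-luc cells given compounds and R1881 for 16 h at 37C.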
The nature of assay [14]: qHTS assay to identify small molecule antagonists of the glucocorticoid receptor (GR) signaling pathway - cell viability counter screen (AID 720693). Note: nearly all actives have a fitted effect of over 55% in size. Note: potency is the fitted concentration of half-maximal effect.
For assay [15], the target named is Androgen receptor (Homo sapiens) (UniProt P10275). Briefly: qHTS assay to identify small molecule antagonists of the androgen receptor (AR) signaling pathway (AID 743035; active = well fitted inhibition curve with a large enough effect in the signal ratio in the repeat runs, not every such curve was filed as active; the % refers to the signal ratio). The essentials: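 Steps: seed AR-UAS-bla GripTite HEK293 cells, incubate 4 h at 37C; pin in test compound, then add agonist R1881; incubate 16 h at 37C; add LiveBLAzer B/G FRET substrate, 2 h at room temperature; read fluorescence.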

Assay [16] shares this target. Briefly: qHTS assay to identify small molecule agonists of the androgen receptor (AR) signaling pathway (AID 743036; active = well fitted activation curve with a large enough effect in the signal ratio in the repeat runs, with a control signal flat, not every such curve was filed as active; the % refers to the signal ratio). The essentials: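 Beta-lactamase under UAS control, stably integrated in HEK293 GripTite cells, reports receptor activation. After 16 h compound treatment, cells received FRET substrate for 2 h at room temperature before fluorescence reading.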
For assay [17] the target is unchanged. Briefly: qHTS assay to identify small molecule agonists of the androgen receptor (AR) signaling pathway using the MDA cell line (AID 743040; note: nearly all actives have a fitted effect of over 20% in size). The essentials:
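Cell-based luciferase reporter: MDA-kb2, MMTV promoter (AR + GR response elements). 16 h compound exposure at 37C; ONE-Glo, 30 min RT, luminescence.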

For assay [18] the target is unchanged. Kind of assay: qHTS assay to identify small molecule antagonists of the androgen receptor (AR) signaling pathway using the MDA cell line (AID 743042; note: nearly all actives have a fitted effect of over 55% in size). The essentials:
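MDA-kb2 cells (human breast carcinoma, stably carrying an MMTV-luciferase reporter responsive to AR and GR) were plated at 3,000 cells/well and preincubated 5 hr at 37C, then given compound plus R1881 agonist for 16 h. ONE-Glo luminescence was read.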

A short description of assay [19]: qHTS assay to identify small molecule antagonists of the androgen receptor (AR) signaling pathway - cell viability counter screen (AID 743033; note: nearly all actives have a fitted effect of over 45% in size).

A number with no mark means an inactive call. Results filed as inconclusive are left out. The source made the active and inactive calls. Unless noted, calls come from the whole dose curve; as a rule, active = well fitted curve in the direction sought with a large enough effect in the repeat runs; inconclusive = weak or mixed curves; inactive = no such curve, though single readings can be large; an effect the other way counts as inactive or inconclusive.
Tags give direction and shape of the fitted curve or compound fluorescence and quenching.

Glucocorticoid receptor (Homo sapiens), sequence (P04150 whole entry, looked up): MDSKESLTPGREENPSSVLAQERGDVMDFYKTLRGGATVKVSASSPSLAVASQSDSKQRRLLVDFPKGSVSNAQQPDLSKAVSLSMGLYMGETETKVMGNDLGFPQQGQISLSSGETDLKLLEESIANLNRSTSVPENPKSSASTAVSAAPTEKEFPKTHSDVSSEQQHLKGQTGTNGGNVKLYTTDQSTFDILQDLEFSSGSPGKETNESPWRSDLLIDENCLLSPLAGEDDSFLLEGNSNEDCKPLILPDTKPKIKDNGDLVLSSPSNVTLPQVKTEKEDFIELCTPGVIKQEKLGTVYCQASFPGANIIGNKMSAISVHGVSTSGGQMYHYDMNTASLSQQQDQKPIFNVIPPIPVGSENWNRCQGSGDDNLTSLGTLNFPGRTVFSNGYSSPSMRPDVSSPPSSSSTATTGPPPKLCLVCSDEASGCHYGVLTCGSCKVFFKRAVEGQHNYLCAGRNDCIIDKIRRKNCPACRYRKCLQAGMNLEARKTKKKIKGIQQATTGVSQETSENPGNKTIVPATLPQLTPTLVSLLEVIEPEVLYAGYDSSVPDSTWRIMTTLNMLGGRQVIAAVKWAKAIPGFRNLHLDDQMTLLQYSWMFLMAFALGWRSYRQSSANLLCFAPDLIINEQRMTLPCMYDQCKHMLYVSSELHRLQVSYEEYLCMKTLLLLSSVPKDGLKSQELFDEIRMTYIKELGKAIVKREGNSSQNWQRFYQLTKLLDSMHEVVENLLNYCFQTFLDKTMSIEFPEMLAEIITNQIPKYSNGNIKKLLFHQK
Androgen receptor (Homo sapiens), sequence (P10275 whole entry, looked up): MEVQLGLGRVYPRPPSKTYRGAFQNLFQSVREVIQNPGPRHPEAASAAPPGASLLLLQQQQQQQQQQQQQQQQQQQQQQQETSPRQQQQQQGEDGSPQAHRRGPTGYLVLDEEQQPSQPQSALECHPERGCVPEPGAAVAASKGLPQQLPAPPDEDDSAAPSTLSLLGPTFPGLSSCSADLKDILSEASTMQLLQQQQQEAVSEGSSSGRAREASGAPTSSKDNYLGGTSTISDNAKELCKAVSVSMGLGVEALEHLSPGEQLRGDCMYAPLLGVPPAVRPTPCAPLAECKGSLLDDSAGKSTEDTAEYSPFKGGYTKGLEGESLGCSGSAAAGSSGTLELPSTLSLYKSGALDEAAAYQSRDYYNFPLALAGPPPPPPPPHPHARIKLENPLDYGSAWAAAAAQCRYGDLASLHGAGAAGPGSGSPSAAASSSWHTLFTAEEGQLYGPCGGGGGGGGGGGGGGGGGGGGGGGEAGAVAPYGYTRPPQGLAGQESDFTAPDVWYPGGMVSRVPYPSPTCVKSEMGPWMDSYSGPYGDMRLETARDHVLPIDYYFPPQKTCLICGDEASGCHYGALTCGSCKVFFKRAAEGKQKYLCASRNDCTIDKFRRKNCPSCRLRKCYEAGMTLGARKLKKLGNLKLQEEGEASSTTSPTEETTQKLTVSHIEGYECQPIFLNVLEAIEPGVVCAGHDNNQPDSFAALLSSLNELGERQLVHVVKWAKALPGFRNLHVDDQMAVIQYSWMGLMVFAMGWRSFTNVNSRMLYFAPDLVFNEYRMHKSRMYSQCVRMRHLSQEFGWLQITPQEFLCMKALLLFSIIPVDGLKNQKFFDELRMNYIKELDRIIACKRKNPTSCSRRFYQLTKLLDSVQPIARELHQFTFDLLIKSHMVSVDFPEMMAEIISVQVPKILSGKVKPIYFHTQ

As to `CO[C@@H]1[C@@H](OC)[C@H](C)[C@@](O)(CC(=O)O)O[C@H]1[C@H](C)[C@H]1O[C@@]2(CC[C@@](C)([C@H]3CC[C@@](C)([C@@H]4O[C@@H]([C@H]5O[C@](C)(O)[C@H](C)C[C@@H]5C)C[C@@H]4OC4C[C@H](OC)[C@@H](OC)[C@H](C)O4)O3)O2)C[C@H](O)[C@H]1C` (stereo partly specified), the molecule was called inactive in [1], in [3], in [4], in assay [5] and in assay [7]. Further, the Potency entry in assay [2], in [6], in assay [8] and in assay [9] was “inactive” throughout. Also, the Potency was 0.168 µM (active) in [10], 0.15 µM (active) in assay [11], 0.211 µM (active) in [12] and 1.06 µM (active) in assay [13].

For `CC1CCC(C(C)CS)CC1S` (stereo unspecified), the call in assay [1], in assay [3], in [4], in [5], in assay [7] and in [16] was inactive. In addition, the Potency result in assay [2], in assay [6], in [8], in [9], in assay [10] and in assay [11] was “inactive” in each case. The Potency result in assay [12], in [15], in assay [17], in [13] and in assay [18] was “inactive” each time. Besides, in assay [14], the Potency is 49 µM (active).

In the case of `COc1ccc(/C=C/C(=O)c2ccc(OC)cc2OC)cc1`, the outcome in assay [1], in [3], in [4], in assay [5] and in assay [7] was inactive. Also, the Potency entry in assay [2], in assay [6], in assay [8], in [9], in assay [14] and in assay [19] was “inactive” each time. In assay [13], the Potency entry was “inactive”. The Potency in assay [10] is 10.6 µM (active); in assay [11], 16.8 µM (active); in [12] it was 18.8 µM (active).

As to `CC(=O)OCC1=C(C(=O)O)N2C(=O)[C@@H](NC(=O)CSc3ccncc3)[C@H]2SC1`, the outcome in assay [1], in [3], in assay [4], in assay [5] and in assay [7] was inactive. In addition, the Potency result in [2], in [6], in [8], in assay [9], in assay [14] and in assay [10] was “inactive” throughout. Besides, the Potency result in [12], in assay [19] and in assay [13] was “inactive” throughout.

As for `c1ccc(CCCc2ccncc2)cc1`, the outcome in assay [1], in assay [3], in assay [4], in assay [5] and in assay [7] was inactive. The Potency result in [2], in assay [6], in assay [8], in assay [9], in [14] and in assay [10] was “inactive” each time. Also, the Potency result in assay [12] and in assay [19] was “inactive” in each case.

As for `O=C1CC[C@@H](C(=O)O)N1`, the call in assay [1], in assay [3], in assay [4], in assay [5], in assay [7] and in assay [16] was inactive. Besides, the Potency entry in assay [2], in assay [6], in assay [8], in [9], in assay [14] and in assay [10] was “inactive” throughout. Besides, the Potency entry in assay [11], in assay [12], in assay [19], in assay [15], in assay [17] and in assay [18] was “inactive” each time.

On to `CC(=O)OCCC(C)CC(C)(C)C` (stereo unspecified), for which the call in [1], in [3], in assay [4], in assay [5] and in assay [7] was inactive. Further, the Potency result in assay [2], in assay [6], in assay [8], in assay [9], in [10] and in assay [11] was “inactive” in each case. Further, the Potency result in assay [19] and in assay [13] was “inactive” each time.

Turning to `O=C(O)c1cccc(C[C@@H]2COc3ccc(OCc4nc5cc(F)ccc5s4)cc3[C@@H]2O)c1`, the outcome in assay [1], in [3], in [4], in assay [5] and in assay [7] was inactive. The Potency entry in [2], in assay [6], in assay [8], in assay [9], in assay [14] and in assay [19] was “inactive” throughout. In addition, in assay [13], the Potency result is “inactive”. The Potency in [11] was 68.7 µM (active).

With `CCOC(=O)c1c(N)sc2c1CCN(Cc1ccccc1)C2`, the call in assay [1], in assay [3], in [4], in [5] and in assay [7] was inactive. Moreover, the Potency in [2] was 15.8 µM (active); in [6], 15.8 µM [fluorescent] (active); in assay [8], 17.8 µM [fluorescent] (active); in [10], 29.8 µM (active). The Potency result in [9], in assay [14] and in assay [13] was “inactive” in each case.

Turning to `CC(=O)C(=O)CC(C)C`, the molecule was classed as inactive in assay [1], in assay [3], in [4], in assay [5] and in [7]. In addition, the Potency result in [2], in assay [6], in assay [8], in assay [9], in assay [14] and in assay [10] was “inactive” each time. In addition, in [13], the Potency entry was “inactive”.

`CC(C)(C)S`: the outcome in assay [1], in assay [3], in [4], in assay [5] and in assay [7] was inactive. Moreover, the Potency entry in [2], in assay [6], in assay [8], in assay [9], in assay [14] and in [10] was “inactive” in each case. The Potency entry in assay [11] and in [19] was “inactive” each time.

As for `CCCCCCCC(=O)Oc1c(Br)cc(C#N)cc1Br`, the molecule was called inactive in [1], in assay [3], in assay [4], in [5] and in assay [7]. In addition, the Potency result in assay [2], in [6], in assay [8], in assay [9], in assay [14] and in assay [10] was “inactive” each time. Besides, the Potency result in assay [11] and in assay [13] was “inactive” in each case.

In the case of `COc1ccc(-c2cc(=S)ss2)cc1`, the molecule was classed as inactive in assay [1], in assay [3], in assay [4], in assay [5] and in assay [7]. Moreover, the Potency entry in assay [2], in assay [6], in assay [8], in assay [9] and in assay [14] was “inactive” each time. In addition, the Potency in assay [10] was 26.6 µM (active).

For `CC(C)COC(=O)c1ccc(O)cc1`, the molecule was called inactive in [1], in [3], in [4], in assay [5] and in assay [7]. The Potency result in [2], in assay [6], in [8], in assay [9], in [14] and in assay [10] was “inactive” throughout. Further, the Potency entry in [11] and in [19] was “inactive” throughout.
